This note sets out measurements from PubChem BioAssay (EPA / NIEHS).

A word on the AC50: it is the concentration giving half of the maximal activity seen.

Several values for one entry are separate records, joined by “and”; a condition that tells them apart may be missing. Identical values can stand only once. More than one record can exist for a structure, and the calls need not agree. Activity calls are given as the source filed them. How the source made its calls: active means hit-call score of the fitted dose curve at least 0.9, where 1 is the maximum; inactive means score below 0.9.

Read-out in assay [1]: TIMP metallopeptidase inhibitor 2 (TIMP2), TIMP2 (gene 7077)
The assay is described as follows: BSK_KF3CT_TIMP2: BioMAP Diversity Plus: KF3CT Assay for TIMP metallopeptidase inhibitor 2 (TIMP2) Biomarker Activity (AID 2283071). To be noted: primary human keratinocytes with fibroblasts; actives raise or lower the signal. Summed up: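 TIMP-2 measured by ELISA at 24 h in human keratinocyte/fibroblast primary co-cultures exposed to chemicals. Both increases and decreases were fitted against DMSO. Parallel cultures were stained with SRB for total protein as an overt-cytotoxicity check.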

Read-out in assay [2]: Transforming growth factor beta 1 (TGFb1), TGFB1 (gene 7040)
The assay is described as follows: BSK_KF3CT_TGFb1: BioMAP Diversity Plus: KF3CT Assay for Transforming growth factor beta 1 (TGFb1) Biomarker Activity (AID 2283072). To be noted: primary human keratinocytes with fibroblasts; actives raise or lower the signal. An outline of the steps:
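ELISA quantifies TGF-b1 at 24 h post-dose in a primary human skin co-culture of keratinocytes and fibroblasts, with gain or loss judged against DMSO. Parallel SRB total-protein staining flags overt cytotoxicity.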

Read-out in assay [3]: Matrix Metallopeptidase 9 (MMP9), MMP9 (gene 4318)
Put plainly: BSK_KF3CT_MMP9: BioMAP Diversity Plus: KF3CT Assay for Matrix Metallopeptidase 9 (MMP9) Biomarker Activity (AID 2283074).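 On AC50: MMP9 protein level quantified by ELISA in the co-culture.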 To be noted: primary human keratinocytes with fibroblasts; actives raise or lower the signal. An outline of the steps: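 Values come from bidirectional fitting relative to DMSO of MMP-9 levels, which were measured by ELISA. Measurements were taken 24 h after chemical dosing of a keratinocyte and foreskin fibroblast co-culture.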

Read-out in assay [4]: urokinase plasminogen activator (uPA), PLAU (gene 5328)
The assay is described as follows: BSK_KF3CT_uPA: BioMAP Diversity Plus: KF3CT Assay for urokinase plasminogen activator (uPA) Biomarker Activity (AID 2283075). To be noted: primary human keratinocytes with fibroblasts; actives raise or lower the signal. An outline of the steps: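 Values derive from bidirectional fitting against DMSO controls. Keratinocyte/foreskin fibroblast co-cultures received chemical; 24 h later uPA was detected by ELISA, with SRB total-protein staining in parallel wells for overt cytotoxicity.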

Read-out in assay [5]: CD40, CD40 (gene 958)
Put plainly: BSK_LPS_CD40: BioMAP Diversity Plus: LPS Assay for CD40 Biomarker Activity (AID 2283076). The following applies: primary human HUVEC with PBMC; actives raise or lower the signal. Summed up:
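HUVEC plus PBMC co-culture stimulated with LPS; CD40 quantified by ELISA 24 h after compound dosing. Fitting was bidirectional relative to DMSO. SRB staining of parallel cultures flagged overt cytotoxicity.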

Read-out in assay [6]: E-selectin (Homo sapiens) (UniProt P16581)
The assay is described as follows: BSK_LPS_Eselectin: BioMAP Diversity Plus: LPS Assay for Eselectin Biomarker Activity (AID 2283077). To be noted: primary human HUVEC with PBMC; actives raise or lower the signal. An outline of the steps:
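Human umbilical vein endothelial cells co-cultured with PBMC under LPS stimulation; cell-surface E-selectin measured by ELISA 24 h after dosing. Change in either direction versus DMSO, with SRB total-protein staining in parallel cultures for cytotoxicity.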

Read-out in assay [7]: Interleukin-8 (IL8), CXCL8 (gene 3576)
Put plainly: BSK_LPS_IL8: BioMAP Diversity Plus: LPS Assay for Interleukin-8 (IL8) Biomarker Activity (AID 2283078). To be noted: primary human HUVEC with PBMC; actives raise or lower the signal. An outline of the steps: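 Human umbilical vein endothelial cells co-cultured with PBMC, LPS-stimulated, exposed to compound for 24 h. IL-8 quantified by ELISA; fitted in both directions against DMSO, with SRB total-protein staining of parallel cultures for cytotoxicity.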

Read-out in assay [8]: Interleukin-1 alpha (IL1a), IL1A (gene 3552)
Put plainly: BSK_LPS_IL1a: BioMAP Diversity Plus: LPS Assay for Interleukin-1 alpha (IL1a) Biomarker Activity (AID 2283080). To be noted: primary human HUVEC with PBMC; actives raise or lower the signal. Summed up: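 Human umbilical vein endothelial cells co-cultured with PBMC and stimulated with LPS; IL-1a measured by ELISA 24 h after dosing. Bidirectional fitting against DMSO; cytotoxicity checked by SRB staining in parallel cultures.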

Read-out in assay [9]: Monocyte Chemoattractant Protein-1 (MCP1), CCL2 (gene 6347)
Put plainly: BSK_LPS_MCP1: BioMAP Diversity Plus: LPS Assay for Monocyte Chemoattractant Protein-1 (MCP1) Biomarker Activity (AID 2283081).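 On AC50: secreted MCP-1 protein quantified by ELISA in culture supernatant.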 The following applies: primary human HUVEC with PBMC; actives raise or lower the signal. Summed up: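 Human umbilical vein endothelial cells co-cultured with PBMC, LPS-stimulated; secreted MCP-1 measured by ELISA 24 h after compound addition. Bidirectional curve fitting against DMSO baseline; SRB total-protein staining in parallel cultures for cytotoxicity.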

A short description of assay [10]: BSK_LPS_PGE2: BioMAP Diversity Plus: LPS Assay for Prostaglandin E2 (PGE2) Biomarker Activity (AID 2283082). The following applies: primary human HUVEC with PBMC; actives raise or lower the signal. Summed up: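 PGE2 release measured by ELISA in an LPS-activated co-culture of human umbilical vein endothelial cells and peripheral blood mononuclear cells, read at 24 h post-dosing. DMSO served as baseline for bidirectional curve fitting.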

Read-out in assay [11]: Macrophage colony-stimulating factor (MCSF), CSF1 (gene 1435)
Put plainly: BSK_LPS_MCSF: BioMAP Diversity Plus: LPS Assay for Macrophage colony-stimulating factor (MCSF) Biomarker Activity (AID 2283083). The following applies: primary human HUVEC with PBMC; actives raise or lower the signal. Summed up:
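HUVEC–PBMC co-culture, M-CSF measured by ELISA 24 h after chemical dosing. Fitted in both directions relative to DMSO as negative control; overt cytotoxicity assessed by SRB total-protein staining in parallel cultures.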

Read-out in assay [12]: Tissue Factor, F3 (gene 2152)
Put plainly: BSK_LPS_TissueFactor: BioMAP Diversity Plus: LPS Assay for Tissue Factor Biomarker Activity (AID 2283084). The following applies: primary human HUVEC with PBMC; actives raise or lower the signal. An outline of the steps: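 Human umbilical vein endothelial cells co-cultured with PBMC were dosed with compound. Cell-surface CD142 was measured by ELISA 24 h later. Activity was fitted bidirectionally against DMSO, with SRB total-protein staining in parallel cultures for cytotoxicity.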

Read-out in assay [13]: Tumor necrosis factor (Homo sapiens) (UniProt P01375)
The assay is described as follows: BSK_LPS_TNFa: BioMAP Diversity Plus: LPS Assay for Tumour Necrosis Factor alpha (TNFa) Biomarker Activity (AID 2283085).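 On AC50: TNFa protein level quantified by ELISA in the co-culture.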 The following applies: primary human HUVEC with PBMC; actives raise or lower the signal. Summed up:
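TNFa was quantified by ELISA in LPS-activated co-cultures of human endothelial cells and PBMC, 24 h post-dosing. Both increases and decreases versus DMSO were fitted.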

Read-out in assay [14]: Vascular cell adhesion molecule 1 (VCAM1), VCAM1 (gene 7412)
The assay is described as follows: BSK_LPS_VCAM1: BioMAP Diversity Plus: LPS Assay for Vascular cell adhesion molecule 1 (VCAM1) Biomarker Activity (AID 2283086). The following applies: primary human HUVEC with PBMC; actives raise or lower the signal. An outline of the steps:
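VCAM-1 quantified by ELISA in an LPS-activated co-culture of human endothelial cells and peripheral blood mononuclear cells, read 24 h post-treatment. Fitted in both directions versus DMSO; parallel SRB staining flags overt cytotoxicity.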

Read-out in the next assay: CD38, CD38 (gene 952)
The assay is described as follows: BSK_SAg_CD38: BioMAP Diversity Plus: SAg Assay for CD38 Biomarker Activity (AID 2283087). The following applies: primary human HUVEC with PBMC; actives raise or lower the signal. Summed up:
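CD38 quantified by ELISA (fluorescence) in a superantigen-activated endothelial cell–PBMC co-culture at 24 h post-dose. Activity fitted in both directions relative to DMSO; parallel SRB and Alamar Blue cytotoxicity read-outs.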

Read-out in assay [15]: CD40, CD40 (gene 958)
The assay is described as follows: BSK_SAg_CD40: BioMAP Diversity Plus: SAg Assay for CD40 Biomarker Activity (AID 2283088). To be noted: primary human HUVEC with PBMC; actives raise or lower the signal. Summed up:
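HUVEC plus PBMC co-culture, superantigen-activated, with CD40 read by ELISA 24 h after dosing. Curves fitted in both directions against DMSO. Overt cytotoxicity checked by parallel SRB total-protein staining.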

Read-out in the next assay: CD69, CD69 (gene 969)
Put plainly: BSK_SAg_CD69: BioMAP Diversity Plus: SAg Assay for CD69 Biomarker Activity (AID 2283089).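 On AC50: cell surface CD69 protein quantified by ELISA with fluorescence detection.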 The following applies: primary human HUVEC with PBMC; actives raise or lower the signal. Summed up: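 Endothelial/PBMC co-culture; chemical added; 24 h incubation; CD69 ELISA with fluorescence detection; bidirectional fit vs DMSO.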

Read-out in assay [16]: Monocyte Chemoattractant Protein-1 (MCP1), CCL2 (gene 6347)
The assay is described as follows: BSK_SAg_MCP1: BioMAP Diversity Plus: SAg Assay for Monocyte Chemoattractant Protein-1 (MCP1) Biomarker Activity (AID 2283090). The following applies: primary human HUVEC with PBMC; actives raise or lower the signal. Summed up: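 Values derive from bidirectional fitting of ELISA-measured MCP1 against DMSO controls. Readings were taken 24 h after dosing human vascular endothelial cells co-cultured with peripheral blood mononuclear cells under superantigen stimulation.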

Read-out in assay [17]: C-C motif chemokine 2 (Homo sapiens) (UniProt P13500)
Put plainly: BSK_KF3CT_MCP1: BioMAP Diversity Plus: KF3CT Assay for Monocyte Chemoattractant Protein 1 (MCP1/CCL2) Biomarker Activity (AID 2283073). The following applies: primary human keratinocytes with fibroblasts; actives raise or lower the signal. An outline of the steps:
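Human keratinocyte–foreskin fibroblast co-culture; MCP-1 measured by ELISA 24 h after dosing. Bidirectional fit vs DMSO; cytotoxicity tracked by SRB total protein in parallel cultures.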

The nature of assay [18]: BSK_LPS_SRB: Viability Assessment in the BioMAP Diversity Plus: LPS Assay (AID 2283079).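 Further: total protein by sulforhodamine B absorbance as a cytotoxicity measure; measured one day after compound addition; fitted in both directions against DMSO so loss or gain of signal counts.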 The following applies: primary human HUVEC with PBMC. Summed up: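 Co-culture of human umbilical vein endothelial cells and PBMC, read 24 h after dosing. Total protein by 0.1% SRB staining after 10% TCA fixation, absorbance at 560 nm; bidirectional fit against DMSO.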

Chain of Tumor necrosis factor (Homo sapiens) (P01375 whole entry, looked up): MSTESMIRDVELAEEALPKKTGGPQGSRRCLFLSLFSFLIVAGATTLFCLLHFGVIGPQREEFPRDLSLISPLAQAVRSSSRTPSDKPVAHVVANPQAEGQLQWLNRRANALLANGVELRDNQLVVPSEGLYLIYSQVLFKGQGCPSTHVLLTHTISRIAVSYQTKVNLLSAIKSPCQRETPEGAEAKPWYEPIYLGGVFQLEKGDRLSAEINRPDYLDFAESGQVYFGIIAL
Chain of E-selectin (Homo sapiens) (P16581 whole entry, looked up): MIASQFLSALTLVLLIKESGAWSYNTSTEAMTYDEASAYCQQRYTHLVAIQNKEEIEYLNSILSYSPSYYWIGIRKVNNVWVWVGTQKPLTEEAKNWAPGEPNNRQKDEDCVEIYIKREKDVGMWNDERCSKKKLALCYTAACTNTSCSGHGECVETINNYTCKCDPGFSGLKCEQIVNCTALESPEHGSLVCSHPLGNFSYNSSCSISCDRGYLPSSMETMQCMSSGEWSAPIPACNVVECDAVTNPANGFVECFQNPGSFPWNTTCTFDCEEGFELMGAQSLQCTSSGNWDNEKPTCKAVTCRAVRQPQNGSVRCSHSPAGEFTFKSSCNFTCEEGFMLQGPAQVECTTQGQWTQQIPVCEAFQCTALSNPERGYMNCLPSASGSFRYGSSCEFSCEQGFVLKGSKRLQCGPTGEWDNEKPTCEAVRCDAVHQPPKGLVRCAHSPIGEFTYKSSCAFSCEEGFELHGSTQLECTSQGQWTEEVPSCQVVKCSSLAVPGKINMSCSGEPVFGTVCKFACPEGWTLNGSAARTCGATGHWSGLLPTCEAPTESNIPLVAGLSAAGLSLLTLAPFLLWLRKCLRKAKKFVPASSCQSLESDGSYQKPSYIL

Take `O=S1OCC2C(CO1)C1(Cl)C(Cl)=C(Cl)C2(Cl)C1(Cl)Cl` (stereo not drawn): the AC50 in assay [1] was 26.9 µM (active); in assay [3], 15.9 µM (active); in assay [4], 30.9 µM (active); with CD40, CD40 (gene 958) [5], 29.2 µM (active); in assay [6] it was 30.9 µM (active); in [7] it was 33.5 µM (active). For the same compound, the AC50 in [8] is 16.3 µM (active); in [9] it was 34.9 µM (active); in [11], 30.2 µM (active); in assay [12], 31.2 µM (active); in [13] it was 32.2 µM (active); in [14], 18.3 µM (active). Also, the AC50 with CD38, CD38 (gene 952) was 28.3 µM (active); in the assay with CD40, CD40 (gene 958) [15], 16.3 µM (active); with CD69, CD69 (gene 969), 26.9 µM (active); in assay [16] it was 35.5 µM (active). The outcome in [2] and in assay [10] was inactive.
As for `O=S(=O)(O)C(F)(F)C(F)(F)C(F)(F)C(F)(F)C(F)(F)C(F)(F)C(F)(F)C(F)(F)F`, the AC50 in assay [2] was 30.1 µM (active) and 31.6 µM (active) and 31.3 µM (active); in assay [17], 16.8 µM (active); in assay [4], 35.6 µM (active) and 30.4 µM (active); in assay [7], 9.09 µM (active) and 1.92 µM (active) and 7.33 µM (active); in assay [13], 15 µM (active); with CD40, CD40 (gene 958) [15], 20 µM (active). The outcome was “inactive” in [2]; “inactive” in assay [17]; “inactive” in assay [3]; “inactive” in assay [4]; “inactive” with CD40, CD40 (gene 958) [5]; “inactive” in assay [6]. The outcome in [7], in assay [18], in assay [8], in assay [9], in [10] and in [11] was inactive. The outcome is “inactive” in [12]; “inactive” in assay [13]; “inactive” in [14]; “inactive” with CD38, CD38 (gene 952); “inactive” in the assay with CD40, CD40 (gene 958) [15]; “inactive” with CD69, CD69 (gene 969). In assay [16], the result was inactive.
